Measurements taken from PubChem BioAssay AID686978 (National Center for Advancing Translational Sciences (NCATS), 2013).
Out of some 420,000 compounds screened, about 64,000 (15%) were called active. Another 27% or so got no clear call; they are omitted. Calls follow the shape of the dose curve; as a rule, active = well fitted inhibition curve with a large enough effect; inconclusive = small, poorly fitted or top-dose-only effect; inactive = flat fitted curve, though single readings scatter. Not all results are given here. A call without a number means that no potency is given here. Square brackets hold non-standard residues; d marks the D form. Peptide text beside a SMILES is read from it. * marks the point of attachment. ξ: configuration not given here. Cbz = O=C(OCc1ccccc1)*; ξL = CC(C)CC(N)C(=O)O; ξP = O=C(O)C1CCCN1

Test: qHTS for Inhibitors of human tyrosyl-DNA phosphodiesterase 1 (TDP1): qHTS in cells in absence of CPT; also: nearly all actives have a fitted effect of over 55% in size
Conditions: DT40 Tdp1-/- hTDP1 cells, no CPT, ATP luminescence, 48 h; activity change, negative = growth inhibition: at 46.2 µM (top of the series)
Summary of the method: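 Seeded 400 DT40-hTDP1 cells/well (vehicle DMSO, no 20 nM CPT); pinned compounds; ≥48 hr at 37 °C; CellTiter-Glo luminescence as viability measure.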
Potency is read from the fitted curve at half-maximal effect.

SMILES | Potency
COc1ccccc1CN1CCN(Cc2cc(OC)c(OC)cc2OC)CC1 | inactive
COc1cc(OC)cc(C(=O)Nc2ccc(S(=O)(=O)Nc3cc(C)on3)cc2)c1 | inactive
COc1cc(CN2CCNC(=O)C2CC(=O)NCCc2ncccc2C)cc(OC)c1 (stereo not drawn) | inactive
COc1ccc(CNC(=O)c2nnn(CC(=O)Nc3cc(C)cc(C)c3)c2N)cc1 | inactive
C/C(=N\NC(=O)Cc1ccccc1[N+](=O)[O-])c1cccnc1 | inactive
COc1ccc(CN2CC[C@H]3C=CC[C@@H](C(=O)N4CCOCC4)[C@H]3C2=O)cc1OC | inactive
COc1ccc(/C=N/NC(=O)c2ccccc2)cc1OS(=O)(=O)c1ccccc1 | 13 µM (active)
COc1ccc(C)cc1NC(=S)Nc1ccccc1SC | inactive
COC(=O)c1ccccc1NC(=O)CSc1nc2c(c(=O)[nH]1)CCC2 | inactive
O=C(NCCN1CCOC1=O)C1CCC(=O)N(CCc2ccc(Cl)cc2)C1 (stereo not drawn) | inactive
Cc1ccc(C(=O)Cn2cc([N+](=O)[O-])nc2C)cc1 | inactive
CC1CCN(c2ccc([N+](=O)[O-])c(SCCO)c2)CC1 | 23.1 µM (active)
CC(C)CC(NC(=O)C1CCCN1C(=O)[C@@H](C)NC(=O)OCc1ccccc1)C(=O)NCC(N)=O (stereo partly drawn) (Cbz-[dA][ξP][ξL]G-NH2) | inactive
CC(=O)Oc1ccc(-c2nc3c(C)cccc3c(=O)o2)cc1 | inactive
CCc1c(C)sc(NC(=O)C2c3ccccc3Oc3ccccc32)c1C(=O)OC(C)C | inactive
O=C(NCCCn1ccnc1)/C(=C\c1ccccc1F)NC(=O)c1ccccc1 | inactive
CCCOc1ccc2c3c(c(=O)oc2c1OCCC)CCC3 | 23.1 µM (active)
CC(=O)Nc1ccc(NC(=O)c2ccc3c(c2)C(=O)N(c2ccccc2C)C3=O)cc1 | inactive
CC(C)Nc1nc(N(c2ccccc2)c2ccccc2)nc(-n2ccnc2)n1 | inactive
O=C(O)c1ccc(/C=N/NC(=O)c2ccc(Br)cc2)cc1 | inactive
Cc1ccc(S(=O)(=O)N(C)C)cc1NC(=O)c1ccccc1Br | inactive
O=C(CCN1C(=O)C2C3C=CC(C3)C2C1=O)Nc1ccccc1F (stereo not drawn) | inactive
Cc1ccc(N(CC(=O)NC2CCCCC2)C(=O)CCCC(=O)Nc2ccccn2)c(C)c1 | inactive
Cc1ccc(CNC(=O)c2c(-c3ccccc3)noc2C)cc1 | inactive
CC(C)OC(=O)Cn1nc(C(F)(F)F)c2c1CCCC2 | inactive
CN(C(=O)CSc1nc(C2CC2)nc2ccccc12)c1nc(-c2ccccc2)cs1 | 20.6 µM (active)
CCC1C(=O)c2ccccc2N(C)C1=O (stereo not drawn) | inactive

SMILES | Potency
Cc1ccc(C(c2sc3nc(C)nn3c2O)N2CCN(c3ccccc3)CC2)cc1 (stereo not drawn) | inactive
COc1ccc(/C=N/NC(=O)Nc2ccc3nsnc3c2)c(OC)c1 | inactive
CCc1ccc(-c2cc(C)no2)cc1S(=O)(=O)NCCc1ccc(S(N)(=O)=O)cc1 | inactive
CNc1ccc([N+](=O)[O-])cc1C(=O)O | inactive
CNc1nc(=O)n(C2CCCO2)cc1C (stereo not drawn) | inactive
CN1/C(=C\C(=O)c2cccnc2Cl)C(C)(C)c2ccccc21 | 16.4 µM (active)
Cc1ccc(S(=O)(=O)CCC(=O)Nc2nnc(CC(C)C)s2)cc1 | 16.4 µM (active)
Cc1nnc(SCC(=O)Nc2ncc3c(n2)CC(C)(C)CC3=O)s1 | inactive
Cc1cc(C)c2nc(NC(=O)c3ccc4c(c3)OCO4)sc2c1 | inactive
COc1ccc(NC(=O)N2CCCC(C(=O)Nc3ccccc3OC)C2)cc1 (stereo not drawn) | inactive
C#CCOCCOCCOCCNc1nc(N2CCN(C(=O)[C@H](CCCCN)n3cc([C@@H](N)C(C)CC)nn3)CC2)nc(N2CCN(C(=O)[C@H](Cc3ccc(O)cc3)n3cc([C@@H](N)C(C)CC)nn3)CC2)n1 (stereo partly drawn) | inactive
Cc1ccc(-c2noc(CSc3nnc(-c4ccncc4)n3-c3ccc(F)cc3)n2)cc1 | 18.4 µM (active)
CC1CN(C(=O)CCC(=O)NCCCN2CCC(Cc3ccccc3)CC2)c2cc(Cl)ccc2O1 (stereo not drawn) | 18.4 µM (active)
CCOc1cccc(NC(=O)c2ccc(F)c(S(=O)(=O)N(CC)c3cccc(C)c3)c2)c1 | 25.9 µM (active)
CN1CCN(S(=O)(=O)c2ccc(Nc3ccc(F)cc3)nc2)CC1 | inactive
COc1ccc(CNC(=O)CCCn2nc(C)c([N+](=O)[O-])c2C)cc1 | inactive
O=C(CSc1nc2nccnc2c(=O)n1CCc1c[nH]c2ccccc12)Nc1ccccc1F | 8.2 µM (active)
Cc1ccc(S(=O)(=O)NNC(=O)Nc2cccc3ccccc23)cc1 | inactive
O=C(NCCS(=O)(=O)c1ccc(Br)cc1)c1ccccc1Cl | inactive
O=C(COc1ncnc2ccccc12)NC(=O)NCc1ccccc1 | inactive
CCOC(=O)c1c(C)[nH]c(C)c1C(=O)CSc1nc(N)cc(N)n1 | inactive
COc1ccc(Cc2nnc(NC(=O)c3ccc(OC)cc3OC)s2)cc1 | inactive
COC(=O)c1ccccc1NC(=O)CN(Cc1ccccc1)S(C)(=O)=O | inactive
Cc1ccc(C(=O)NC(C)c2ccccc2)cc1Br (stereo not drawn) | inactive
COc1ccc(CCNC(=O)CCC(=O)NC2CCCCC2)cc1OC | inactive
CCOC(=O)c1c(C)oc2nc(C)nc(Nc3ccc(CC)cc3)c12 | inactive
